From PubChem
Luciferase inh = blocks purified firefly luciferase enzyme activity; P08659; Potency, µM (highest dose often 115 µM), most hits filed as inhibitors; 2.5% of 76,000 active; purified P. pyralis luciferase, luminescence, biochemical; note: % is set by controls: 0 for no effect and ±100 for the full control effect; nearly all actives have a fitted effect of over 65% in size
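Inhibitors were tested against purified firefly luciferase in a biochemical, low-substrate format (both substrates at 10uM) and luminescence measured with a CCD imager.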
NIH3T3 tox = kills NIH 3T3 cells; NIH 3T3 viability, CellTiter-Glo ATP luminescence, 48-72 h; Potency, µM (doses to about 96.7 µM), for inactives: at the top dose activity change, negative = cytotoxicity, most hits filed as inhibitors; 4.3% of 94,000 active; note: % is set by controls: 0 for no effect and ±100 for the full control effect; nearly all actives have a fitted effect of over 55% in size
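Luminescent ATP readout (CellTiter-Glo, 10 min RT) after 48 or 72 hr compound exposure of NIH 3T3 cells seeded at 400 cells/well in 1536-well format; quantitative HTS.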
GPT2 inh = GPT2 alanine aminotransferase inhibition; Potency, µM (titrated, usually from 57.7 µM), inactives show top-dose activity change, negative = inhibition, usual class: inhibitors; Q8TD30; 0.25% of 100,000 active; Recombinant GPT2, coupled pyruvate oxidase/HRP Amplex Red fluorescence; note: % is set by controls: 0 for no effect and ±100 for the full control effect; nearly all actives have a fitted effect of over 60% in size
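Inhibition is scored from Amplex Red fluorescence generated when pyruvate oxidase and HRP act on pyruvate released by GPT2. Reactions contain 10ng/uL enzyme, 250uM a-KG and 2mM L-alanine and run 30 min at room temperature.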
HEK293 tox = HEK 293 cell cytotoxicity; AID 1345083; HEK 293 viability, ATP luminescence (CellTiter-Glo), 48-72 h; Potency, µM (series often up to 115 µM), without a hit: at the highest dose activity change, negative = cytotoxicity, usual class: inhibitors; 6.6% of 94,000 active; note: % is set by controls: 0 for no effect and ±100 for the full control effect; nearly all actives have a fitted effect of over 60% in size
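Pintool-delivered compounds were incubated with HEK 293 cells (250 cells/well) at 37 degree Celsius for 48 or 72 hr. ATP-dependent luminescence (CellTiter-Glo) then reported remaining viable cells.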
hNpr1 antagonist = human Npr1 receptor antagonism; P16066; HEK293 hNpr1 GloSensor cGMP, ANP-stimulated luminescence; Potency, µM (highest dose often 46.3 µM), inactives show at the top dose activity change, negative = inhibition, usual class: inhibitors; 1.6% of 76,000 active; calls by dose curve; note: % is set by controls: 0 for no effect and ±100 for the full control effect; nearly all actives have a fitted effect of over 60% in size
Target sequence (P16066 whole entry, looked up): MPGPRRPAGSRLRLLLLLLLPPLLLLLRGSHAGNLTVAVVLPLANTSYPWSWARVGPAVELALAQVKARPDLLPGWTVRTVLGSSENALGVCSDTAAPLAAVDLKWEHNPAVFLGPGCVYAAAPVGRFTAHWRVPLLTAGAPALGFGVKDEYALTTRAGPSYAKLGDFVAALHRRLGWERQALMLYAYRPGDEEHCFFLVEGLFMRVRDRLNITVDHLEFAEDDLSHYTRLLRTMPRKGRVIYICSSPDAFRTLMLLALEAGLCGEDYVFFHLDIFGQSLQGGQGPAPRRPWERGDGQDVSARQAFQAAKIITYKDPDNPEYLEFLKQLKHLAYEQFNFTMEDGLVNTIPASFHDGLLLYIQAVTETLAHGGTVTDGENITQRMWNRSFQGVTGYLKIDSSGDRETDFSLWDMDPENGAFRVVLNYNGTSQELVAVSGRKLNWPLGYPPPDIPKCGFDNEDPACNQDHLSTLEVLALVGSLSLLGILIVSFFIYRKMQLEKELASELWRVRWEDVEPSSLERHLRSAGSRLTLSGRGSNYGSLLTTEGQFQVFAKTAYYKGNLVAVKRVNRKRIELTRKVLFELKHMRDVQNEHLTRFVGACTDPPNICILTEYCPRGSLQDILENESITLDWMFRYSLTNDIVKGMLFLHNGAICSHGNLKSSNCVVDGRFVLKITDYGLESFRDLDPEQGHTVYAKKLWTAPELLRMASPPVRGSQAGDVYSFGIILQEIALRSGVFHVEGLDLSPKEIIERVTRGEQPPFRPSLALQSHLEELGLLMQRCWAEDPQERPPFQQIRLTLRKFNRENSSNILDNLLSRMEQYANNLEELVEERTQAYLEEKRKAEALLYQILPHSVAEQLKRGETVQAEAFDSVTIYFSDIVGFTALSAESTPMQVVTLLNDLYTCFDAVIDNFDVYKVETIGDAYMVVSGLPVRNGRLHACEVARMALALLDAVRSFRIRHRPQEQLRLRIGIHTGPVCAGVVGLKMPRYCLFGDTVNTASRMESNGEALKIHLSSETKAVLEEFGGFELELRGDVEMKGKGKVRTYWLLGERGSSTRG
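HEK293 cells stably expressing human Npr1 and cGMP GloSensor pGS-40F, loaded 2 h with 2% GloSensor reagent, given compound 30 min at room temperature. Luminescence read before and 20 min after 0.1 nM hNppA.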
Npr1 antag conf = confirmation of human Npr1 natriuretic peptide receptor antagonists; shares compounds with hNpr1 antagonist; HEK293 hNpr1 cGMP GloSensor luminescence, ANP-stimulated; Potency, µM (titrated, usually from 57.6 µM), without a hit: top-dose activity change, negative = inhibition, hits mostly inhibitors; 76% of 1,400 active; calls by dose curve; note: nearly all actives have a fitted effect of over 70% in size
Npr2 selectivity = hNpr2 antagonism, selectivity versus Npr1. shares compounds with hNpr1 antagonist. 67% of 1,400 active. HEK293 hNpr2 GloSensor cGMP luminescence, CNP-stimulated. Potency, µM (highest dose often 57.6 µM), without a hit: at the highest dose activity change, negative = inhibition, hits mostly inhibitors; calls by dose curve; note: nearly all actives have a fitted effect of over 70% in size
FLuc inh counter = FLuc enzyme inhibition, Npr1 counter-screen; shares compounds with hNpr1 antagonist; purified FLuc enzyme, luminescence, Km substrate; Potency, µM (doses to about 57.6 µM), for inactives: at the highest dose activity change, negative = inhibition, hits mostly inhibitors; 0.7% of 1,400 active; note: 0% is about no effect
GloSensor ctrl = control cell line activity, Npr1 antagonist counter-screen; shares compounds with hNpr1 antagonist; HEK293 GloSensor cGMP, SNP-stimulated, luminescence; Potency, µM (highest dose often 57.6 µM), inactives show top-dose activity change, negative = inhibition, usual class: inhibitors; 69% of 1,400 active; AID 1347051; calls by dose curve; note: % is set by controls: 0 for no effect and ±100 for the full control effect; nearly all actives have a fitted effect of over 70% in size
Numbers without * were called inactive; i = inactive; ? = inconclusive; . = no result given; [ ] = another dose, or the depositor's remark. Hits are enriched below; roughly 10% of the tested compounds scored in any of these assays. Unless noted, calls come from the whole dose curve; as a rule, active = well fitted curve in the direction sought with a large enough effect; inconclusive = small, poorly fitted or top-dose-only effect, or another doubt; inactive = no such curve, though single readings can be large; an effect the other way counts as inactive or inconclusive. Potency is the fitted concentration of half-maximal effect.

SMILES	Luciferase inh	NIH3T3 tox	GPT2 inh	HEK293 tox	hNpr1 antagonist	Npr1 antag conf	Npr2 selectivity	FLuc inh counter	GloSensor ctrl
CCc1cc(N2CCOC(c3ccc4cc(OC)ccc4c3)C2)nc(C)n1 (stereo unspecified)	i	?	-0.4%	35.5µM*	11.2µM*	21.7µM*	21.7µM*	?	17.2µM*
COc1cccc(-c2noc(CC3CCN(C(=O)c4ccc(OC)cc4C)CC3)n2)c1	i	?	-8.7%	?	3.55µM*	3.43µM*	4.85µM*	1.5%	2.73µM*
Cn1c(C(=O)N2CCN(c3ccccc3)CC2)cc2c1CCN(Cc1cccc(F)c1)C2	i	?	i	?	-5.1%	.	.	.	.
O=C(c1cc(F)ccc1Cl)N1CCC(Cc2nc(-c3ccc(F)cc3)no2)CC1	i	?	i	?	7.08µM*	9.68µM*	10.9µM*	0.1%	8.62µM*
COc1ccc(CC(=O)NC2CCCN(c3cc(-c4ccc(Cl)cc4)[nH]n3)C2)cc1OC (stereo unspecified)	i	?	-19.1%	22.4µM*	11.2µM*	24.3µM*	15.3µM*	0.8%	24.3µM*
COC(=O)c1ccc2nc(CO[C@H]3CN(Cc4ccc(Cl)cc4)C[C@H]3F)[nH]c2c1	i	89.1µM*	i	?	31.6µM*	39.6µM*	35.3µM*	-10.9%[86.2 µM]	35.3µM*
COc1ccc(C(=O)NCCc2noc(-c3ccccc3)n2)cc1F	i	?	-24.5%	?	?	?	-16.9%	1.2%	6.8%
CN(C)[S+](=O)([O-])c1ccc2c(c1)OCCN(Cc1ccc(C(F)(F)F)cc1)C2	i	44.7µM*	-19.8%[88.5 µM]	?	17.8µM*	12.5µM*	17.7µM*	-13.2%[86.2 µM]	8.86µM*
C=CCNC(=O)[C@@H]1Cc2c[nH]c3cccc(c23)[C@H](CC(C)C)N1	i	?	?	?	3.6%[70.6 µM]	.	.	.	.
COc1ccc(CN2CCCCC23Cc2ccccc2CNC3=O)c(OC)n1 (stereo unspecified)	.	?	?	?	.	?	17.2µM*	-0.7%	3.7%
CC1(CCCCc2ccccc2)COc2ccc(C(=O)NC3CC3)cc2N1 (stereo unspecified)	i	?	-12.1%[88.5 µM]	?	20µM*	35.3µM*	28µM*	-1.3%[86.2 µM]	17.7µM*
COc1ccc(C(=O)N2CCC(Cc3nc(-c4ccc(F)cc4)no3)CC2)c(C)c1	i	?	1.2%	?	1.41µM*	1.53µM*	2.17µM*	0.0%	1.72µM*
O=C(NCCc1ccccc1F)C1CCN(c2ccnc3ccnn23)CC1	.	?	-8.7%	?	.	.	.	.	.
O=C(NCCNC(=O)c1cccc(-c2ccsc2)c1)NC1CCCC1	.	-24.9%	4.5%	?	.	.	.	.	.
COC(=O)N1CCC(C(=O)N2CCC(c3nc4ccncc4[nH]3)C2)CC1 (stereo unspecified)	.	-3.0%	i	4.8%	.	.	.	.	.
CCNC(=O)N1CCCC1c1noc(CCC(=O)NCc2cc(F)cc(F)c2)n1 (stereo unspecified)	i	i	i	11.7%	4.7%	.	.	.	.
COc1ccc(CC(=O)NC2CCN(c3cc(-c4ccc(OC)cc4)[nH]n3)CC2)cc1	i	?	-15.6%	?	-25.3%	?	?	-0.4%	-27.3%
O=C(CCc1ccccc1)N1CCC(Cc2nc(-c3ccc(F)cc3)no2)CC1	i	?	-9.1%	44.7µM*	5.01µM*	6.11µM*	7.69µM*	1.2%	5.44µM*
COc1ccc(C(=O)N2CC[C@@H]3COCCN(Cc4ccncc4)[C@@H]3C2)c(OC)c1	.	-7.5%	-1.1%	-19.4%	.	.	.	.	.
O=C1COc2ccc(NCc3cccs3)nc2CN1CCOc1ccccc1	i	?	2.9%[88.5 µM]	89.1µM*	14.1µM*	19.8µM*	22.2µM*	6.0%[86.2 µM]	17.7µM*
CC(C)c1ccc(C(=O)N2CCC(Cc3nc(-c4ccc(F)cc4)no3)CC2)cc1	i	?	i	?	1.41µM*	1.37µM*	1.72µM*	-0.2%	1.37µM*
O=C(NCc1ccccc1)c1csc(N2CCN(c3ccc(Cl)cc3)CC2)n1	i	-12.0%	i	?	11.2µM*	21.7µM*	21.7µM*	0.0%	21.7µM*
O=C(c1cc(F)ccc1Cl)N1CCC(Cc2nc(-c3ccccc3)no2)CC1	i	?	i	50.1µM*	11.2µM*	13.7µM*	15.3µM*	-12.5%	12.2µM*
COc1ccc(C(=O)Nc2ccc(-c3noc([C@@H]4CCCN4Cc4ccc(F)cc4)n3)cn2)cc1	i	?	1.0%	?	11.2µM*	13.7µM*	17.2µM*	-21.9%	12.2µM*
COc1ncc(CN2CCc3c(n(Cc4cccnc4)n(-c4ccccc4)c3=O)C2)cn1	i	?	-6.7%[88.5 µM]	-22.1%[172 µM]	-1.8%[70.6 µM]	.	.	.	.
SMILES	Luciferase inh	NIH3T3 tox	GPT2 inh	HEK293 tox	hNpr1 antagonist	Npr1 antag conf	Npr2 selectivity	FLuc inh counter	GloSensor ctrl
Cc1nn(-c2ccccc2)c2c1C(C(C)C)N(C1CN(C(=O)NC(C)C)C1)C2=O (stereo unspecified)	.	-24.9%	.	?	.	.	.	.	.
O=C(NCc1ccc2c(c1)OCO2)c1csc(N2CCN(c3ccc(F)cc3)CC2)n1	i	?	1.3%	28.2µM*	10µM*	8.62µM*	10.9µM*	-0.8%	9.68µM*
O=C(Nc1cccc(F)c1)C1CCN(c2cc(C(F)(F)F)ncn2)CC1	i	?	?	?	11.2µM*	21.7µM*	?	-0.4%	19.3µM*
Cc1cccc(-n2ncc3c2CCCC3NC(=O)CCC(F)(F)F)c1C (stereo unspecified)	i	-27.3%	-30.7%	?	?	24.3µM*	?	2.1%	24.3µM*
Cc1nn2c(c1-c1ccccc1-c1ccccc1)N(Cc1ccccc1)CCC2	i	12.6µM*	0.4%[88.5 µM]	?	14.1µM*	6.27µM*	8.86µM*	-7.7%[86.2 µM]	3.96µM*
Cc1ccc(N2CCN(C(=O)C3CCCN(c4cnn(Cc5ccccc5)c(=O)c4)C3)CC2)cc1 (stereo unspecified)	i	?	2.1%	25.1µM*	10µM*	17.2µM*	19.3µM*	2.4%	15.3µM*
